Experimental data reported in PubChem BioAssay (NCATS).
Results filed as inconclusive are left out. Activity calls are given as the source filed them. Unless noted, calls follow the shape of the dose curve; as a rule, active = well fitted curve in the direction sought with a large enough effect; inconclusive = small, poorly fitted or top-dose-only effect, or another doubt; inactive = no such curve, though single readings can be large; an effect the other way counts as inactive or inconclusive.

What was measured:
[1] = qHTS assay to identify small molecule inhibitors of chordoma cells - UCH-2 (AID 1259356); also: potency is read from the fitted curve at half-maximal effect
[2] = P-glycoprotein substrates identified in KB-8-5-11 adenocarcinoma cell line, qHTS therapeutic library screen (AID 1346987); also: nearly all actives have a fitted effect of over 65% in size; also: potency is read from the fitted curve at half-maximal effect
Procedure, shortened: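 KB-8-5-11, a colchicine-selected P-gp-overexpressing KB-3-1 subline, was grown without colchicine for the assay. Cells were seeded at 500 cells/well, dosed in concentration-response and incubated 72 h at 37 degree C, 5% CO2. Viability was read by CellTiter-Glo luminescence.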

[3] = Natriuretic polypeptide receptor (hNpr1) antagonism - Pilot counterscreen GloSensor control cell line (AID 1347045; calls by dose curve; also: potency is read from the fitted curve at half-maximal effect)
Procedure, shortened: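 HEK293 cGMP GloSensor cells preloaded 2 h with 2% GloSensor reagent, then compound 30 min before baseline luminescence read. Stimulated with 50 uM sodium nitroprusside, 20 min at room temperature, then read again; counterscreen for Npr1 antagonism.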

[4] = target: Atrial natriuretic peptide receptor 1 (Homo sapiens) (UniProt P16066); test: Natriuretic polypeptide receptor (hNpr1) antagonism - Pilot screen (AID 1347049; calls by dose curve;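 also: agonist-evoked cGMP luminescence read 20 min after hNppA addition; series mostly up to about 58 µM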)
Atrial natriuretic peptide receptor 1 (Homo sapiens), sequence (P16066 whole entry, looked up): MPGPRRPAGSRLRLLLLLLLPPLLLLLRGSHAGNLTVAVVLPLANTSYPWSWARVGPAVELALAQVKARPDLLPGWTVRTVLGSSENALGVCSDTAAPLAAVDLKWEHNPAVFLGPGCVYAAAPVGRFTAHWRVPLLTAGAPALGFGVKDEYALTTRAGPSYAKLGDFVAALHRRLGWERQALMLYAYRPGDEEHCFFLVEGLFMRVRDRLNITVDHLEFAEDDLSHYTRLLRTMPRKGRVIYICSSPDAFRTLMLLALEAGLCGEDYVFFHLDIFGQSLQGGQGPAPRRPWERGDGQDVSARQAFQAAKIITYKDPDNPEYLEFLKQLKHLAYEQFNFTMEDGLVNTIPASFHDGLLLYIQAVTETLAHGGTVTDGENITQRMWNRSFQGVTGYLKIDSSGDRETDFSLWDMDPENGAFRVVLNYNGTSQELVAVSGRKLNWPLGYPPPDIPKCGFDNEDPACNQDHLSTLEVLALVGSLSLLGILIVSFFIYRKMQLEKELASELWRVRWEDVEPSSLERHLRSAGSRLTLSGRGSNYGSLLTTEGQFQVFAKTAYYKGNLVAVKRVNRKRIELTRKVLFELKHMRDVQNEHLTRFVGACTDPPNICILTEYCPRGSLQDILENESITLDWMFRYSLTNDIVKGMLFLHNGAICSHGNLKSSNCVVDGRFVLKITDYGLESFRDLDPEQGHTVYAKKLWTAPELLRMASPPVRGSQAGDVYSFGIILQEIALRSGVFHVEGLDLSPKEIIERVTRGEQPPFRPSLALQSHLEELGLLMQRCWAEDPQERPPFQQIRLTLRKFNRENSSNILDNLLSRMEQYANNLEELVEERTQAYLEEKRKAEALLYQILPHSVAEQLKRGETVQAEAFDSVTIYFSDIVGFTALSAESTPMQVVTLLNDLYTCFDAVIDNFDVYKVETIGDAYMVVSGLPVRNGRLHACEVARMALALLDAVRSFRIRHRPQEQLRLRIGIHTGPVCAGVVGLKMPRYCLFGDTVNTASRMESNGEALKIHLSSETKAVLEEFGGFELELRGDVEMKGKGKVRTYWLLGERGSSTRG
Procedure, shortened: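 HEK293 cells co-expressing hNpr1 and the GloSensor pGS-40F cGMP luciferase sensor were preloaded with 2% GloSensor reagent for 2 h. Compounds were added for 30 min at room temperature, then cells were stimulated with 0.1 nM hNppA for 20 min before luminescence readout.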

[5] = target: Atrial natriuretic peptide receptor 2 (Homo sapiens) (UniProt P20594); test: Natriuretic polypeptide receptor (hNpr2) antagonism - Pilot subtype selectivity assay (AID 1347050; calls by dose curve)
Atrial natriuretic peptide receptor 2 (Homo sapiens), sequence (P20594 whole entry, looked up): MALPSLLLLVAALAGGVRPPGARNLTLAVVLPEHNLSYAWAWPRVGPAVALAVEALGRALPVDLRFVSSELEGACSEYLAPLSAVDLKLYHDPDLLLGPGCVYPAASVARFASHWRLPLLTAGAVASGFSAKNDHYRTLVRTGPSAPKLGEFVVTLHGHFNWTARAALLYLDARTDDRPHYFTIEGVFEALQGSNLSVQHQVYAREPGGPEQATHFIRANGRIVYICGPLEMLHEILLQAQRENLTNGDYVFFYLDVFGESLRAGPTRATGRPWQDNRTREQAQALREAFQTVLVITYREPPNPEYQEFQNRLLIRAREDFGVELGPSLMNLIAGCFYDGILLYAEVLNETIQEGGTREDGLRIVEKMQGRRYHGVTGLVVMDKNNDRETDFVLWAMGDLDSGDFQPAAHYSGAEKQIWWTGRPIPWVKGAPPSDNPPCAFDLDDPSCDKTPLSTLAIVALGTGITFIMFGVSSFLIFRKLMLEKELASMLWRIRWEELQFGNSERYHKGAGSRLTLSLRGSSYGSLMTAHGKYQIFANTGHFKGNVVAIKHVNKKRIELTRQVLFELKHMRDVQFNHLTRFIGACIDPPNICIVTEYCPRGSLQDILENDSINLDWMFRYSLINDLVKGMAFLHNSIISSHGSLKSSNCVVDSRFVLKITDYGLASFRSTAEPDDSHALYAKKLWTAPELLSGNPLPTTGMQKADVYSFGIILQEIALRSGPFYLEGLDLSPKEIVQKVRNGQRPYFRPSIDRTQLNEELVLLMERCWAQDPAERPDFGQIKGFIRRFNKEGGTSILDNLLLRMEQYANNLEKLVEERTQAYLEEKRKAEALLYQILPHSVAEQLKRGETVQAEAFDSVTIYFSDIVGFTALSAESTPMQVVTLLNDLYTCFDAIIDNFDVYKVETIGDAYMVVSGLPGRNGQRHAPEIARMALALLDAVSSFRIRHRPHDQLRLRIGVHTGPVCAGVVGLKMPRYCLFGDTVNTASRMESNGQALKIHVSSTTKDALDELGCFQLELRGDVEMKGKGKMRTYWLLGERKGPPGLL
Procedure, shortened: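 cGMP-sensor HEK293/hNpr2 cells; 2% GloSensor reagent 2 h RT; compounds 30 min; baseline luminescence read; 1 nM hNppC agonist 20 min RT; final luminescence read by CCD camera. Antagonism = reduced post-agonist signal.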

[6] = NS1 protein of Zika virus - qHTS assay to identify small molecule inhibitors in human HEK 293 cells (AID 1347053); also: series mostly up to about 46 µM; nearly all actives have a fitted effect of over 55% in size
Procedure, shortened: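 HEK 293 cells, seeded 20 h at 37 C, were pretreated with compound 1 h, then infected with ZIKV MR766 (MOI = 0.5) for 24 h. NS1 was read by TR-FRET with two anti-NS1 antibodies, normalized to uninfected and infected wells.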

[7] = target: T1, Tyrosine-protein phosphatase non-receptor type substrate 1 (Homo sapiens) + Leukocyte surface antigen CD47 (Homo sapiens) (UniProt P78324+Q08722); test: CD47-SIRPalpha protein protein interaction - Alpha assay qHTS validation (AID 1347059);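 also: bead proximity luminescence from CD47 binding SIRPalpha after compound preincubation with SIRPalpha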
T1 sequence (P78324 whole entry, looked up, the tested form may be a part): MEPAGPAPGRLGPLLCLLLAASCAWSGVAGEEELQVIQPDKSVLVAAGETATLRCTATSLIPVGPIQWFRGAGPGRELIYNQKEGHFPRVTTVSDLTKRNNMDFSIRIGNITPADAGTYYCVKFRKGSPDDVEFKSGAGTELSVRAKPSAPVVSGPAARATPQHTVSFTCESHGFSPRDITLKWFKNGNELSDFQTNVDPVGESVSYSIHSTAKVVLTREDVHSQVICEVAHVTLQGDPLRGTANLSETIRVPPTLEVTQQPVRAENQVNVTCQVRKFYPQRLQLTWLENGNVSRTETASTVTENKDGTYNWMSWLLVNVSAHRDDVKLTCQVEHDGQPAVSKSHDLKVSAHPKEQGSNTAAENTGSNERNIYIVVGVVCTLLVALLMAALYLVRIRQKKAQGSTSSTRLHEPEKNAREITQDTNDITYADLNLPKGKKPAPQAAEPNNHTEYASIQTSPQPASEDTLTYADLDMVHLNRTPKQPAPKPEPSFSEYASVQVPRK
T1 sequence (Q08722 whole entry, looked up, the tested form may be a part): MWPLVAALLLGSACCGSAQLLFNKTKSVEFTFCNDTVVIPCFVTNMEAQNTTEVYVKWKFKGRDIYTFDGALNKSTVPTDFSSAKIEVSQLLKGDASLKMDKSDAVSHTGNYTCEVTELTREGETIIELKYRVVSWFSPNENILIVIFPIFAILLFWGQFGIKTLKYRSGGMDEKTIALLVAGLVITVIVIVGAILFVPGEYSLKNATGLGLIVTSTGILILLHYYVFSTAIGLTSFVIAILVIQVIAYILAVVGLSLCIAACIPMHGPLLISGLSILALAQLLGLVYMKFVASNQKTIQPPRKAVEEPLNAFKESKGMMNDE
Procedure, shortened: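 Soluble extracellular domains: Avi-tag biotinylated SIRPalpha (25 nM) preincubated 30 min RT with compound, then 6His-CD47 (12.5 nM) 30 min; Ni-NTA acceptor and streptavidin donor beads (10 ug/mL) 30 min, AlphaScreen read. PBS pH 7.4, 0.05% IGEPAL.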

[8] = target: Parathyroid hormone/parathyroid hormone-related peptide receptor (Homo sapiens) (UniProt Q03431); test: qHTS for PTHR1 Agonists: Optimization Screen against the NCGC LOPAC library (AID 1347079);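 also: GloSensor cAMP luminescence in HEK-293 GP2 cells expressing human PTHR1 with IBMX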
Parathyroid hormone/parathyroid hormone-related peptide receptor (Homo sapiens), sequence (Q03431 whole entry, looked up): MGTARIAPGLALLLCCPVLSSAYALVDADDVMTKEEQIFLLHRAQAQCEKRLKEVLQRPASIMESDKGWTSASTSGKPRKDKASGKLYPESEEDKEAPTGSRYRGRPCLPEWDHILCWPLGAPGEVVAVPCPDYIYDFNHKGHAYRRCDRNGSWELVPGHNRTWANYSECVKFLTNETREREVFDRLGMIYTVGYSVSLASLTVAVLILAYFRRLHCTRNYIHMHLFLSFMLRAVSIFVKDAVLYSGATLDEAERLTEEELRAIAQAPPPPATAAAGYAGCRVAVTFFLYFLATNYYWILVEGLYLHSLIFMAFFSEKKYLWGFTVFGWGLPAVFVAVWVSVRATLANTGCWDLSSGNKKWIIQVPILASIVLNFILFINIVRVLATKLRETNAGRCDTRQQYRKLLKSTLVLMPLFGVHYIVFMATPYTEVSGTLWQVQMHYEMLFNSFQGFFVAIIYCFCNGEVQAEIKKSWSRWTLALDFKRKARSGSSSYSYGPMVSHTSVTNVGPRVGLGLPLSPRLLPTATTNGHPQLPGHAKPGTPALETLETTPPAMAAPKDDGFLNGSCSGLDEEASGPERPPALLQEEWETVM
Procedure, shortened: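 Agonist readout: GloSensor cAMP luminescence, read after 15 min at room temperature. HEK-293-derived GP2 line carries PTHR1; compounds tested as a titration for 1 hr at 37C in presence of IBMX. M-PTH (1-15) served as control.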

[9] = qHTS of pediatric cancer cell lines to identify multiple opportunities for drug repurposing: Primary screen for TC32 cells (AID 1347089); also: nearly all actives have a fitted effect of over 60% in size; also: potency is read from the fitted curve at half-maximal effect
Procedure, shortened: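 Measured quantity: luminescence from CellTiter-Glo, reflecting metabolically active TC32 cells following 48 h of compound. Curves came straight from multi-point titrations, with 8 or 11 points in primary and 11 in confirmatory screening.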

[10] = qHTS of pediatric cancer cell lines to identify multiple opportunities for drug repurposing: Primary screen for DAOY cells (AID 1347090); also: nearly all actives have a fitted effect of over 55% in size; also: potency is read from the fitted curve at half-maximal effect
Procedure, shortened: (§1)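 Eight- or eleven-point concentration series, 48 h treatment at 37 degrees C in growth media; readout CellTiter-Glo luminescence. Potency and efficacy were taken from the concentration-response curves.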

[11] = qHTS of pediatric cancer cell lines to identify multiple opportunities for drug repurposing: Primary screen for SJ-GBM2 cells (AID 1347091); also: potency is read from the fitted curve at half-maximal effect
Procedure, shortened: as §1

[12] = qHTS of pediatric cancer cell lines to identify multiple opportunities for drug repurposing: Primary screen for SK-N-MC cells (AID 1347093); also: potency is read from the fitted curve at half-maximal effect
Procedure, shortened: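 Metabolically active cells were quantified by ATP-dependent luminescence (CellTiter-Glo, 15 min at room temperature) following 48 h treatment. Cells had been plated at 500-1,000 per well and settled for 5 h beforehand.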

[13] = qHTS of pediatric cancer cell lines to identify multiple opportunities for drug repurposing: Primary screen for BT-37 cells (AID 1347094); also: potency is read from the fitted curve at half-maximal effect
Procedure, shortened: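 Quantitative HTS format: each compound titrated (MIPE 11 points from 0.78 nM, NPC 8 points from 0.59 nM) onto cells plated 5 hours earlier. After 48 h at 37 degrees C, CellTiter-Glo luminescence was recorded.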

[14] = target: T1, Tyrosine-protein phosphatase non-receptor type substrate 1 (Homo sapiens) + Leukocyte surface antigen CD47 (Homo sapiens); test: CD47-SIRPalpha protein protein interaction - LANCE assay qHTS validation (AID 1347057; active = well fitted curve in the direction sought with a large enough effect in the signal ratio, with a control signal flat, not every such curve was filed as active; the % refers to the signal ratio; also: series mostly up to about 38 µM)
Procedure, shortened: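 First, His-tagged CD47 and Eu-labelled anti-His antibody met the compound for 30 min; next, site-specifically biotinylated SIRPalpha was added for 30 min; finally streptavidin-APC was added before reading the TR-FRET ratio.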

[15] = target: T1, Tyrosine-protein phosphatase non-receptor type substrate 1 (Homo sapiens) + Leukocyte surface antigen CD47 (Homo sapiens); test: CD47-SIRPalpha protein protein interaction - HTRF assay qHTS validation (AID 1347058; active = well fitted curve in the direction sought with a large enough effect in the signal ratio, not every such curve was filed as active; the % refers to the signal ratio; also: series mostly up to about 38 µM)
Procedure, shortened: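 TR-FRET read (Ch1/Ch2 ratio) of soluble extracellular CD47 and Avi-biotinylated SIRPalpha domains in PBS pH 7.4 with 0.05% IGEPAL; 7-point compound titration. Sequential 30 min room-temperature steps; non-biotinylated SIRPalpha as control inhibitor.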

[16] = qHTS of pediatric cancer cell lines to identify multiple opportunities for drug repurposing: Primary screen for A673 cells (AID 1347092); also: nearly all actives have a fitted effect of over 45% in size
Procedure, shortened: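 Cells are plated, rested 5 h, dosed by pintool, incubated 48 h, then lysed with CellTiter-Glo and read by luminescence. DMSO is the neutral control; bortezomib at 2.3 uM final is the positive control.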

Measured: Potency

Nc1nc(N)c2nc(-c3ccccc3)c(N)nc2n1
inactive: [1] | [2] | [3] | [4] | [5] | [6] | [7] | [8]
active: [9] 7.45 µM | [10] 26.6 µM | [11] 6.68 µM | [12] 0.531 µM | [13] 13.8 µM

COCC(=O)O[C@]1(CCN(C)CCCc2nc3ccccc3[nH]2)CCc2cc(F)ccc2[C@@H]1C(C)C
active: [1] 14.6 µM | [2] 2.31 µM | [3] 26.1 µM
inactive: [4] | [6] | [14] | [15] | [7] | [8] | [10]

CN(C)C(=O)Oc1cccc([N+](C)(C)C)c1
inactive: [1] | [2] | [4] | [5] | [6] | [15] | [7] | [8] | [9] | [10] | [11] | [16] | [12] | [13]

CCO/C([O-])=N/c1c[n+](N2CCOCC2)no1
inactive: [1] | [2] | [3] | [4] | [5] | [6] | [7] | [8] | [10] | [11] | [16] | [12] | [13]

CCCCOCCOCCOCc1cc2c(cc1CCC)OCO2
inactive: [1] | [2] | [6] | [9] | [10] | [11] | [16] | [12] | [13]

CN1C[C@H](C(=O)N[C@]2(C)O[C@@]3(O)[C@@H]4CCCN4C(=O)[C@H](Cc4ccccc4)N3C2=O)C[C@@H]2c3cccc4[nH]cc(c34)C[C@H]21
inactive: [1] | [2] | [3] | [4] | [5] | [6] | [15] | [8] | [9] | [10] | [13]

CC(C)(C)c1ccc(C(=O)CCCN2CCC(OC(c3ccccc3)c3ccccc3)CC2)cc1
inactive: [1] | [4] | [5] | [6] | [7] | [8] | [9]
active: [2] 20.6 µM | [11] 26.6 µM | [12] 21.1 µM | [13] 27.6 µM

COc1ccc(CN(CCN(C)C)c2ccccn2)cc1
inactive: [1] | [2] | [3] | [5] | [6] | [14] | [15] | [7] | [8] | [9] | [10] | [11] | [16] | [12] | [13]

CC(C)NCC(O)c1cc(O)cc(O)c1 (stereo not given)
inactive: [1] | [3] | [4] | [5] | [6] | [14] | [15] | [7] | [8] | [9] | [10] | [11] | [16] | [13]

CN(C)C(=O)Oc1ccc[n+](C)c1
inactive: [1] | [3] | [4] | [5] | [6] | [14] | [15] | [7] | [8] | [9] | [10] | [11] | [16] | [12] | [13]

CCNC(=O)N1CCN(CCCC(c2ccc(F)cc2)c2ccc(F)cc2)CC1
inactive: [1] | [6] | [14] | [15] | [7] | [8] | [9] | [11] | [16]
active: [2] 16.4 µM | [3] 11.7 µM

CNCCCN1c2ccccc2CCc2ccccc21
inactive: [1] | [2] | [3] | [4] | [6] | [14] | [15] | [7] | [8] | [9] | [10]

NC(N)=NC(=O)Cc1c(Cl)cccc1Cl
inactive: [1] | [3] | [4] | [5] | [6] | [14] | [15] | [7] | [8] | [9] | [10] | [11] | [16] | [12] | [13]

COc1cc2c(cc1OC)-c1cc(=Nc3c(C)cc(C)cc3C)n(C)c(=O)n1CC2
inactive: [1] | [3] | [4] | [5]
active: [2] 25.9 µM | [11] 16.8 µM | [12] 4.22 µM

CN(C)C/C=C(/c1ccc(Br)cc1)c1cccnc1
inactive: [1] | [3] | [4] | [5] | [6] | [14] | [15] | [7] | [8] | [9] | [10] | [11] | [16] | [12] | [13]

COC(=O)C1=C(C)NC(C)=C(C(=O)OC(C)(C)CN(C)CCC(c2ccccc2)c2ccccc2)C1c1cccc([N+](=O)[O-])c1 (stereo not given)
active: [2] 9.2 µM | [12] 13.3 µM
inactive: [1] | [4] | [5] | [14] | [15] | [7] | [8] | [11]

c1ccc2c(c1)CCCC2C1=NCCN1 (stereo not given)
inactive: [1] | [2] | [3] | [4] | [5] | [6] | [15] | [8] | [9] | [10] | [11] | [16] | [12] | [13]

OC(CCN1CCCCC1)(c1ccccc1)C1CCCCC1 (stereo not given)
inactive: [1] | [2] | [4] | [6] | [8] | [9] | [10] | [16] | [12]

c1cnc(N2CCN(Cc3ccc4c(c3)OCO4)CC2)nc1
inactive: [1] | [3] | [4] | [5] | [6] | [14] | [15] | [7] | [8] | [9] | [10] | [11] | [16] | [12] | [13]

O=C(O)CN(CCN(CC(=O)O)CC(=O)O)CCN(CC(=O)O)CC(=O)O
inactive: [1] | [2] | [3] | [4] | [5] | [6] | [15] | [8] | [9] | [10] | [11] | [16] | [12]
